Screening results: PubChem, The Scripps Research Institute Molecular Screening Center
Sampled rows, rich in hits. Any-hit rate of the full collection: about 3.4%.
MITF inh: inhibitors of human MITF; 650,000 tested, 0.91% active; inhibition, % at 2.6 µM; AlphaScreen MITF homodimerization, bead proximity signal; in the data active = inhibition above about 50%;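 note: 0% = vehicle wells with protein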
GPR151 ag: human GPR151 activation | Q8TDV0 | PathHunter beta-arrestin GPR151 cells, luminescence | activation, % at 11.2 µM | 650,000 tested, 1% active | AID 1508602; in the data active = activation above about 4.9%;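 note: 0% = median of compound wells and 100% = cells with positive control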
Target sequence (Q8TDV0 whole entry, looked up): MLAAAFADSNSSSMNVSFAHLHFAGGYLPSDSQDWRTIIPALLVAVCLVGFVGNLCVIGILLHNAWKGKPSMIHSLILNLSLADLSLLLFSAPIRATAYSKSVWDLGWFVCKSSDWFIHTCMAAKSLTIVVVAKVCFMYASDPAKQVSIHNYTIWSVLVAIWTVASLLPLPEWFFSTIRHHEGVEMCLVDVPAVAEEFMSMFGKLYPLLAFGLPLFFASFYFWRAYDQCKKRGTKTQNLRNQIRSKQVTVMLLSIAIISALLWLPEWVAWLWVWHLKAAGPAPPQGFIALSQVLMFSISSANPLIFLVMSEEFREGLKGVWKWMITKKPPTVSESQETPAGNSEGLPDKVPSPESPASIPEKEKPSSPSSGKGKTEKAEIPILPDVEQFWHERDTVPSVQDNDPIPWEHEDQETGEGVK
TEAD-YAP block: TEAD-YAP interaction inhibition. HEK-TIYL cells, TEAD-Gal4/YAP UAS-luciferase luminescence. inhibition, % at 9.12 µM. 640,000 tested, 1.4% active. AID 1259422; in the data active = inhibition above about 32%;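 note: 0% = median of test compound wells and 100% = reference inhibitor wells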
FBW7 activator: human FBW7 E3 ligase activation, primary screen. normalized activity (activation), % at 26.1 µM. AlphaScreen FBW7–phospho-cyclin E peptide binding, activator screen. AID 1259310. 650,000 tested, 0.13% active. Q969H0; in the data active = normalized activity above about 1.9%;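 note: purified mutant Fbw7 with reduced substrate affinity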
* marks the source's active call; other numbers are inactive results.

SMILES | MITF inh | GPR151 ag | TEAD-YAP block | FBW7 activator
COc1cccc(C2(O)CSC3=C(C#N)C(c4cccc(Cl)c4)CC(=O)N32)c1 (configuration not stated) | 24 | 0 | 67* | 0
O=C(/C=C\Nc1ccc2c(c1)OCO2)c1ccc2ccccc2c1 | 8 | -1 | -7 | 1
CC[n+]1c(/C=C(/C)OC)sc2ccccc21 | 3 | -1 | 33* | 0
O=C(O)c1cccc(COc2ccc3ccccc3c2)c1 | -26 | -13 | 86* | 0
CCOC(=O)c1c(NC(=O)CN2CCOCC2)sc2c1CCN(C(=O)OCC)C2 | 10 | 0 | 9 | 0
C/C(Cn1nnc([N+](=O)[O-])n1)=N/NC(=O)Cc1ccc(Cl)cc1 | 4 | 1 | 17 | 0
Cc1ccc(NC(=O)Cc2nc(COC(=O)Cc3ccc4c(c3)OCCO4)cs2)cc1 | 7 | 0 | -2 | 0
Cc1ccc(CN2CCN(C3CCCC3)CC2)cc1 | 38 | 1 | 1 | 0
COc1ccc(CN2CCCCC2)c(OC)c1OC | 21 | -2 | -4 | 0
COCCNCCCOc1ccc(OCc2ccccc2)cc1 | 22 | 0 | -34 | 0
COc1ccc(Nc2nc(N3CCCC3)nc3[nH]ncc23)cc1 | -14 | 0 | 48* | 0
Cc1cc(Nc2ccc3c(c2)OCO3)nc(Nc2ccc3ncccc3c2)n1 | 10 | 4 | 9 | 0
Cc1cnc(Nc2ccccn2)nc1NCc1cccc(C(F)(F)F)c1 | 3 | 4 | 47* | 0
CCn1c(SCC(=O)c2ccccc2)nnc1-c1ccccn1 | 6 | 0 | -58 | -1
COC(=O)C1=CN(CCc2ccccc2)C=C(C(=O)OC)C1c1cc(OC)c(OC)c(OC)c1 | 11 | -1 | 2 | 2.6*
COc1cc(Nc2ccn3ncc(-c4ccccc4Cl)c3n2)cc(OC)c1OC | 9 | 0 | 36* | 2
COc1cc(OC)cc(C(=O)NCc2nnc(SCC(=O)Nc3nccs3)n2-c2ccccc2OC)c1 | -2 | -1 | -11 | 0
O=C(O)CCCc1nc(-c2ccccc2Cl)no1 | 24 | 1 | -1 | 0
COc1ccccc1NC(=O)CN(CCc1ccccc1)S(=O)(=O)c1ccccc1 | 7 | 0 | 5 | 0
CN1CCN(C(c2ccncc2)c2ccc3cccnc3c2O)CC1 (configuration not stated) | 70* | 2 | 18 | 0
COC(=O)C(C)n1c(=O)c2c(nc3n(-c4cccc(OC)c4)c(C)c(C)n23)n(C)c1=O (configuration not stated) | 4 | 0 | -3 | 0
Brc1cccc(-c2nc3ccccc3[nH]2)c1 | 9 | -4 | -51 | 1.9*
CCNc1nc(Nc2cc(OC)c(OC)c(OC)c2)c2ncn(Cc3ccc(C(F)(F)F)cc3)c2n1 | 5 | 1 | 52* | 0
O=C(CN1C(=O)c2cccc([N+](=O)[O-])c2C1=O)OCC(=O)c1ccccc1Cl | 15 | 2 | 2 | 0
CCOc1ccccc1NC(=O)C(C)Oc1ccccc1C (configuration not stated) | 15 | -2 | 0 | 1
SMILES | MITF inh | GPR151 ag | TEAD-YAP block | FBW7 activator
Cc1ccccc1-c1nsc(SCC(=O)Nc2ccc([N+](=O)[O-])cc2)n1 | 5 | 1 | 20 | 0
O=C(O)CCCN1C(=O)/C(=C\c2ccccn2)SC1=S | 0 | 2 | 87* | 0
O=C1c2c(O)cc(O)cc2O[C@H](c2ccc(O)c(O)c2)[C@@H]1O | -5 | 0 | 11 | 0
Fc1cc(-c2ccnc(Nc3ccc(N4CCOCC4)cc3)n2)cc(N2CCN(C3CC3)CC2)c1 | 2 | 0 | 48* | 0
CC(C(=O)OCC(=O)c1ccc(-c2ccccc2)cc1)N1C(=O)c2ccc3c4c(ccc(c24)C1=O)CC3 (configuration not stated) | 19 | -1 | 1 | 1
O=C(O)c1cccc(-c2cnn3c(N4CCC[C@H]4CO)ccnc23)c1 | 18 | -6 | 101* | 0
O=C(CC(NCc1ccccn1)C(=O)O)Nc1cccc([N+](=O)[O-])c1 (configuration not stated) | 43 | -1 | -3 | 0
O=C(Nc1ccc(F)cc1)c1ccc(Cl)cc1Cl | 12 | -3 | -22 | 1
N#CCn1c(=O)n(Cc2ccc(F)cc2)c(=O)c2cccnc21 | 4 | 0 | -21 | 0
Cc1cnccc1CN(C)C(=O)CCCn1nnnc1CN1CCC(C)CC1 | -1 | 1 | 9 | 0
COc1ccc(Cl)cc1NS(=O)(=O)c1cc(C)ccc1OC | 3 | 0 | -2 | 0
c1ccc2c(Nc3nc4ncnc(Nc5ccc(N6CCOCC6)cc5)c4[nH]3)nccc2c1 | 45 | 0 | 40* | 0
Cc1cc(/C=C(\C#N)c2nc3ccccc3[nH]2)c(C)n1-c1ccc(F)cc1 | -5 | -1 | 71* | 0
CCCOCCOC(=O)c1[nH]c2c(c1C)C(=O)CC(c1ccccc1)C2 (configuration not stated) | -10 | 1 | 43* | 0
CCOC(=O)C1CCCN(S(=O)(=O)c2cc(Cl)ccc2Cl)C1 (configuration not stated) | -1 | 2 | -2 | 0
Cc1csc(C(C#N)C2=NS(=O)(=O)c3ccccc32)n1 (configuration not stated) | 0 | 0 | -19 | 0
N#CCCNc1cc(-c2ccc(F)cc2)nc(-c2cccnc2)n1 | 1 | -2 | 5 | 0
COc1ccc(/C=C/c2ccc3cccc(OC(C)=O)c3n2)cc1OC(C)=O | 17 | -4 | 75* | 0
COc1cc(/C=C2/N=C(c3ccc(Cl)cc3)OC2=O)cc(Br)c1OC(C)=O | 9 | -1 | 2 | 0
Cc1cccc(C)c1NC1=C(Cl)C(=O)OC1OC(=O)c1ccccc1Br (configuration not stated) | 3 | 2 | 5 | 0
Cc1ccc2nc(SCC(=O)N3CC(=O)Nc4ccccc43)c(C#N)cc2c1 | 17 | 0 | 49* | 0
O=C(NCc1cccnc1)/C(=C\c1ccc(Br)cc1)S(=O)(=O)c1ccccc1 | -5 | 0 | 86* | 0
COC(=O)C1=C(C(=O)c2ccccc2)C(c2cc(OC)ccc2OC)n2nnnc2N1 (configuration not stated) | 3 | 0 | -16 | 1
CC(C)CNS(=O)(=O)c1ccc(S(=O)(=O)n2cnc3ccccc32)cc1 | 11 | 0 | -6 | 0
COc1cccc(/C=N/NC(=O)c2ccc(Cl)c(Cl)c2)c1O | 7 | -1 | 9 | 0
SMILES | MITF inh | GPR151 ag | TEAD-YAP block | FBW7 activator
O=C(Oc1cc(O)cc2c1C[C@@H](OC(=O)c1cc(O)c(O)c(O)c1)[C@@H](c1cc(O)c(O)c(O)c1)O2)c1cc(O)c(O)c(O)c1 | 62* | -1 | -2 | 0
CN1/C(=C/C(=C/c2sc3ccccc3[n+]2C)C2CCC2)Sc2ccccc21 | 27 | 0 | 72* | 0
CC(NS(=O)(=O)c1ccc(S(=O)(=O)NCc2ccccc2)cc1)c1cccs1 (configuration not stated) | 22 | 0 | 2 | 0
COc1ccc(C2=CC(c3cc(OC)ccc3OC)n3ncnc3N2)cc1 (configuration not stated) | 0 | -1 | 50* | 0
CCN(CC)S(=O)(=O)c1cc(C(=O)Oc2cccc(NC(=O)c3ccc([N+](=O)[O-])cc3)c2)ccc1C | 6 | -1 | 36* | 0
O=C(/C=C/Nc1cccc(O)c1)c1ccc(Cl)cc1 | 5 | -1 | 97* | 0
